Results on twelve compounds are retold here after PubChem BioAssay.

For orientation: inhibition means the relative decrease from the control value, in per cent.

Several values for one entry are separate records, joined by “and”; a condition that tells them apart may be missing. Equal entries are not always repeated. Activity calls are given as the source filed them.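 How the source made its calls, unless noted: active means inhibition at or above 50% relative to wild type and mutant plate controls; inactive means inhibition below 50%.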

A short description of experiment [1]: inhibitors of TNFa-induced NFkB p65 translocation, primary screen, imaging, HUVEC, MLSMR starter and 10KST1 sets (AID 438;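 active means inhibition above 20% together with a positive visual image hit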;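 further: compound added about 3h40 before a 20 min TNFalpha stimulation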;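 on inhibition: signal is the nuclear over cytoplasmic p65 intensity ratio per well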). Particulars: HUVEC TNFa-induced p65 nuclear translocation; cell count: measured here: nuclei count (cytotoxicity indicator), at 2.08 µM; inhibition: at 2 µM, stronger effect = higher value, 0% TNFa-plus-vehicle, 100% no-TNFa wells.
A short description of experiment [2]: endothelial E-selectin expression blockers – imaging, HUVEC, immunofluorescence, MLSMR starter and 10KST1 sets, primary screen (AID 487;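 active means visually confirmed hit in the image check and inhibition above 20%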;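 on inhibition: signal is fraction of cell area covered by stained E-selectin grains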;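 on nuclei count: 100% = median nuclei count of all wells on the same plate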). Particulars: HUVEC TNFalpha-induced E-selectin immunofluorescence imaging, at 2 µM; inhibition: stronger effect = higher value; nuclei count: measured here: cell number, toxicity.
Experiment [3] is described as follows: Primary imaging screen for DUSP6 inhibitors that restore phospho-Erk in transfected HeLa cells, chemical complementation (AID 609;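 active means compounds giving at least 50% inhibition in the cell-based MKP-3 phosphatase rescue imaging test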;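 on inhibition: phospho-Erk level distribution per well compared with pooled transfected vehicle control wells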). The note with it: HeLa MKP-3 transfected, phospho-Erk imaging KS statistic, at 10 µM, cells stimulated with TPA for 15 min.
For experiment [4], the target named is Dual specificity protein phosphatase 6 (Homo sapiens) (UniProt Q16828). Described as above. Particulars: HeLa MKP-3 transfected, phospho-Erk imaging KS statistic; at 10 µM; stronger effect = higher value; cells stimulated with TPA for 15 min.
Sequence of Dual specificity protein phosphatase 6 (Homo sapiens) (Q16828 whole entry, looked up): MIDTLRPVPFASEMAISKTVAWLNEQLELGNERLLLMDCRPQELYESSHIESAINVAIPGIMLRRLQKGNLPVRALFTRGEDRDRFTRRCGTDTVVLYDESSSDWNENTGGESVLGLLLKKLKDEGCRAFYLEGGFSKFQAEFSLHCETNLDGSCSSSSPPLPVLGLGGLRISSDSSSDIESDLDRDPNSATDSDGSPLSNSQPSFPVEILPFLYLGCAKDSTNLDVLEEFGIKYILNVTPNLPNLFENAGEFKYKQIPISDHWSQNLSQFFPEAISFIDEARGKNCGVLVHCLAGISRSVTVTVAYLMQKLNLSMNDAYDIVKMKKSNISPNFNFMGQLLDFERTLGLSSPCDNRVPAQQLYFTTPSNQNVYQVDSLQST
Experiment [5] has as its target Voltage-gated potassium channel subunit beta-2 (Rattus norvegicus) (UniProt P62483). Kind of experiment: inhibitors of rat Kvbeta2 reductase activity – biochemical, NADPH fluorescence, primary screen (AID 622;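 active means fluorescence slope higher than the sample average by over 3 SD, cut at about -0.22 in these data, passing the limit was not always enough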;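 further: slope of raw intensity against log time taken from 70 to 1610 s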). Particulars: recombinant KvBeta, 4-cyanobenzaldehyde reduction, at 10 µM, stronger effect = higher value.
Experiment [6] has the same target. Kind of experiment: enhancers of rat Kvbeta2 NADPH turnover – biochemical, NADPH fluorescence, primary screen (AID 623;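 active means NADPH fluorescence slope more negative than the mean of all samples by about 3 SD, 99.7% confidence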;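 further: fluorescence intensity change per second fitted from 20 to 320 s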). The note with it: Recombinant KvBeta, NADPH fluorescence decrease slope, 10 min; at 10 µM; stronger effect = lower value.
Experiment [7] concerns the target Muscarinic acetylcholine receptor M4 (Homo sapiens) (UniProt P08173). Kind of experiment: M4-linked GIRK flux change, two-sided – cell-based, HEK293 M4/GIRK, thallium flux, BTC-AM, M4 allosteric agonist project, primary screen (AID 625;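 active means fluorescence slope after compound addition differing from the mean of all tested samples at 99.7% confidence, mostly higher but some lower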;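 further: thallium influx through GIRK channels coupled to M4 in HEK293 cells with BTC-AM dye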). Particulars: at 10 µM, actives lie on both sides.
Experiment [8] can be described thus: inhibitors of larval lipid processing in zebrafish, primary screen, whole organism, PED6 fluorescence, gall bladder and intestine (AID 686;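 active means a full or partial loss of lipid-probe fluorescence in the fish gall bladder, intestine or both, judged by eye; inactive means no fluorescence loss, or compound toxic to the fish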;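 further: larvae 5 to 7 days old with five fish per well; signal comes from phospholipase A2 cleavage of quenched PED6 carried via bile; overnight exposure to compound and PED6 before scoring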). Particulars: Zebrafish larvae PED6 lipid processing, fluorescence scoring; screened at 20 µM (by protocol).
Experiment [9] is described as follows: loss of swimming-algae plug formation – whole organism, Chlamydomonas reinhardtii, WT vs cilia-less mutant, absorbance, 96-well, primary screen (AID 463189).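 Further: 0% = wild type cc124 cells in DMSO and 100% = ciliumless bld1 mutant cells.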 Particulars: Chlamydomonas reinhardtii gravitaxis, OD600 absorbance, 2 days; at 10 µM; stronger effect = higher value.
Experiment [10] can be described thus: reduction of polyQ htt aggregates in cells – imaging, exon1htt(103Q)mCFP cells, high-content imaging, primary screen (AID 483;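 active means visual image review flags a hit and inhibition of aggregation exceeds 20%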;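 further: compound exposure lasted 3 days before fixation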;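 on nuclei count: percent of the per-plate median nuclei count of sample wells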). The note with it: exon1htt(103Q)mCFP cell line, aggregate imaging, at 2 µM; inhibition of aggregation: stronger effect = higher value; nuclei count: measured here: cell count, toxicity.
The target of experiment [11] is Alpha-2C adrenergic receptor (Homo sapiens) (UniProt P18825). Put plainly: compounds altering alpha2C-coupled GIRK flux – cell-based, HEK293 alpha2C/GIRK1/2, thallium flux, primary screen (AID 624;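 active means fluorescence slope after compound addition differing from the mean of all screened samples at 99.7% confidence, in either direction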;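 further: slope of fluorescence ratio to pre-addition baseline per second over 15 to 24 s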). Particulars: thallium flux BTC fluorescence, at 10 µM, actives lie on both sides.
Sequence of Alpha-2C adrenergic receptor (Homo sapiens) (P18825 whole entry, looked up): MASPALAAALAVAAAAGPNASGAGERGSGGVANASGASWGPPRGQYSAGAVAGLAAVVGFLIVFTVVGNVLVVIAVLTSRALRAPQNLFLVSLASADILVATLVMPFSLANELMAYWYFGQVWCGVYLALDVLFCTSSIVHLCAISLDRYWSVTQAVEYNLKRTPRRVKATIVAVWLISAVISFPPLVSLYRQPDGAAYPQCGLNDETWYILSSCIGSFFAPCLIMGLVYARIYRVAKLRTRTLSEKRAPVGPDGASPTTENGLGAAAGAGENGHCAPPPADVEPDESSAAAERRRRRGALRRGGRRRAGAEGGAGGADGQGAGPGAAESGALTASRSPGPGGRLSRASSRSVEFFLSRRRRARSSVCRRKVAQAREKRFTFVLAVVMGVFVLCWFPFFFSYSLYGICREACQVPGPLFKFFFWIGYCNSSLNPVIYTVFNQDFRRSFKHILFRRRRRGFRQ
The nature of experiment [12]: blockers of RIG-like receptor reporter activation – cell-based, Sendai virus stimulus, luciferase, 10K MLSCN set, TLR/RLR signaling modifier project, primary screen (AID 602276;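 active means inhibition at or above 50% at 10 µM; inactive means inhibition below 50%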;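 further: firefly luciferase from ISG56 promoter only with Renilla not read in this screen; 0% = Sendai virus plus DMSO and 100% = medium plus DMSO without virus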). The note with it: HEK293 RL24 IRF3 luciferase reporter, at 10 µM, stronger effect = higher value.
A short description of experiment [13]: TLR3 IRF3 reporter activation blockers – cell-based, poly I:C stimulus, luciferase, 10K MLSCN set, primary screen (AID 602277;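 active means inhibition of the reporter signal at or above 50%; inactive means inhibition below 50%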). The note with it: HEK293-TLR3 RL24 IRF3 luciferase reporter, at 10 µM, stronger effect = higher value. (A reporter such as luciferase makes a cellular process visible.)
Setting [14] is: measured here: cell density z-score.
The mark [15] stands for this setting: measured here: nuclear c-Myc green intensity z-score.
Setting [16] is: measured here: nuclear pErk red intensity z-score, stronger effect = higher value.

Sequence of Voltage-gated potassium channel subunit beta-2 (Rattus norvegicus) (P62483 whole entry, looked up): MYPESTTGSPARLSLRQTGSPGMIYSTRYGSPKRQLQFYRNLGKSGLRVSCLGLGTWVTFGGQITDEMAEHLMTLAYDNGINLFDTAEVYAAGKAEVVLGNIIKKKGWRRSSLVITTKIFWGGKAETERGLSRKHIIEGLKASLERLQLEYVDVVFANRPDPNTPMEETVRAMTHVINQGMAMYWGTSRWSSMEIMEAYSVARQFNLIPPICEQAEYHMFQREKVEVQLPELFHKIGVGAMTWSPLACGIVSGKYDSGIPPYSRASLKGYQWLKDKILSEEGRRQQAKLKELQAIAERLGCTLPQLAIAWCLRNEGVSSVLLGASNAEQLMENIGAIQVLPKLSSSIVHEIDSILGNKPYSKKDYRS
Sequence of Muscarinic acetylcholine receptor M4 (Homo sapiens) (P08173 whole entry, looked up): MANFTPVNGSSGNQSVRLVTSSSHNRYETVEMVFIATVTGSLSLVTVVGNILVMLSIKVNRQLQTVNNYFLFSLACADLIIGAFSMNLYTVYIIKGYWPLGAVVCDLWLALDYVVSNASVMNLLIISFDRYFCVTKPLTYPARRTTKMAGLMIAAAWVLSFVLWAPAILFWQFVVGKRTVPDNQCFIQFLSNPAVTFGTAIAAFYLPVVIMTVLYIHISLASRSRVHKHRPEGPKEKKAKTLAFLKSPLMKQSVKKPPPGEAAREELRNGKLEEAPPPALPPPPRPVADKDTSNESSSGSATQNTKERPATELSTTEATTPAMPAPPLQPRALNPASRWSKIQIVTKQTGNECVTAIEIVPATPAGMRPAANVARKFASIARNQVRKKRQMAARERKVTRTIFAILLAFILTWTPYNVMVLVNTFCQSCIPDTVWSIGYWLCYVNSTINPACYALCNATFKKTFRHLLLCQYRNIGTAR

For the compound `Cc1ccc(Cn2ncc3c(N4CCN(c5ccc(C)cc5)CC4)ncnc32)cc1`, the cell count in experiment [1] is 548. Besides, the inhibition is -0.1% (inactive) in experiment [1], 2.9% (inactive) in experiment [2], 17.8% (inactive) in experiment [4] and -10.9% (inactive) in experiment [9]. Moreover, the nuclei count in [2] came to 164%. Further, the results for the z-score in experiment [3] (setting [14]), in experiment [3] (setting [15]) and in [3] (setting [16]) were 0.777, 0.779 and 1.42, respectively. The fluorescence slope is -0.39 (inactive) in experiment [5] and 0.00638 (inactive) in [7]. Also, the NADPH fluorescence slope in experiment [6] is -5.3e-05 (inactive). Besides, the outcome in experiment [8] was inactive.
On to `CC1(C)CC(=O)C2=C(C1)OC(N)=C(C#N)[C@@]21C(=O)N(CC(N)=O)c2ccccc21`, for which, in experiment [1], the cell count was 375. In addition, the inhibition in experiment [1] was -8% (inactive); in experiment [2] it was -63.6% (inactive); in experiment [4], -3.95% (inactive); in experiment [9], -3.87% (inactive). In experiment [2], this compound had a nuclei count of 114%. The results for the z-score in experiment [3] (setting [14]), in [3] (setting [15]) and in experiment [3] (setting [16]) were 0.0987, 0.575 and -0.037, respectively. Besides, the fluorescence slope in experiment [5] was -0.464 (inactive); in experiment [7], 0.00604 (inactive). The NADPH fluorescence slope in [6] was -2e-05 (inactive). The result in experiment [8] was inactive.
As to `CC(=O)OCC(=O)[C@@]1(O)CC[C@H]2[C@@H]3CCC4=CC(=O)CC[C@]4(C)[C@H]3C(=O)C[C@@]21C`, in experiment [10], the inhibition of aggregation is 16.5% (inactive). Also, the nuclei count in [10] was found to be 99.5%; in experiment [2], 97.4%. In addition, the inhibition in [2] was -92.4% (inactive); in experiment [4] it was 3.59% (inactive); in experiment [9], 9.11% (inactive) and 28.9% (inactive); in experiment [12], 3.98% (inactive); in experiment [13] it was 27.5% (inactive). The values for the z-score in experiment [3] (setting [14]), in [3] (setting [15]) and in experiment [3] (setting [16]) were -1.29, -1.69 and 0.158, respectively. Besides, in experiment [5], the fluorescence slope was -0.477 (inactive). Further, the NADPH fluorescence slope in [6] was -6.1e-05 (inactive). Moreover, the slope in [11] was 0.00575 (inactive).
For `C=CC(O)Cc1c(C)n[nH]c1C` (stereo unspecified), in experiment [1], the cell count amounted to 656. In addition, the inhibition was -7.1% (inactive) in [1], -59.4% (inactive) in experiment [2], -9.66% (inactive) in experiment [4] and 11.7% (inactive) in experiment [9]. For the same compound, the nuclei count in experiment [2] worked out at 167%. In addition, the z-score in [3] (setting [14]) is -1.01; in experiment [3] (setting [15]), -0.115; in experiment [3] (setting [16]) it was -0.502. For the same compound, the fluorescence slope is -0.503 (inactive) in [5] and 0.00568 (inactive) in experiment [7]. Also, the NADPH fluorescence slope in experiment [6] was -6.2e-05 (inactive). Moreover, the outcome in experiment [8] was inactive.
As to `COc1ccccc1C(=O)N1CCN(Cc2ccc3c(c2)OCO3)CC1`, the cell count in [1] stood at 590. In addition, the inhibition in experiment [1] was -14.5% (inactive); in experiment [2], 34.9% (inactive); in [4], -15% (inactive); in experiment [9] it was 12.2% (inactive). For the same compound, the nuclei count in [2] was found to be 183%. Besides, the z-score in [3] (setting [14]) was -2.41; in experiment [3] (setting [15]), 2.03; in [3] (setting [16]), 1. In addition, the fluorescence slope in experiment [5] was -0.361 (inactive). Moreover, the NADPH fluorescence slope in [6] is -4e-05 (inactive). Moreover, the slope in experiment [11] is 0.0055 (inactive). Moreover, the compound was classed as inactive in experiment [8].
For the compound `CCCSc1nnc2n(C)c(=O)c3c4c(sc3n12)CCC4`, the cell count in [1] amounted to 376. The inhibition in experiment [1] is -2.9% (inactive); in [2], -11.1% (inactive); in experiment [4], 9.42% (inactive); in [9], 62% (active). The same compound came in with a nuclei count in experiment [2] of 83.1%. Further, the z-score was -0.271 in experiment [3] (setting [14]), -0.0406 in experiment [3] (setting [15]) and 0.896 in experiment [3] (setting [16]). For the same compound, the figures for the fluorescence slope in experiment [5] and in experiment [7] were -0.501 (inactive) and 0.00582 (inactive), respectively. In addition, the NADPH fluorescence slope in experiment [6] is -7.9e-05 (inactive). In addition, the compound was called inactive in experiment [8].
In the case of `COC(=O)c1[nH]c(C)c(/C(O)=C2\C(=O)C(=O)N(CCN3CCOCC3)C2c2cccnc2)c1C` (stereo unspecified), the cell count in experiment [1] amounted to 605. Besides, the inhibition was -1.2% (inactive) in experiment [1], -2.2% (inactive) in [2], -3.95% (inactive) in [4] and 5.4% (inactive) in experiment [9]. Moreover, the nuclei count in [2] was found to be 163%. The z-score in experiment [3] (setting [14]) is -1.96; in [3] (setting [15]), 0.711; in experiment [3] (setting [16]), -3.8. The fluorescence slope in experiment [5] is -0.46 (inactive); in [7], 0.00521 (inactive). Further, the NADPH fluorescence slope in experiment [6] is -0.000197 (inactive). In experiment [8], the result was inactive.
With `CC1CN(C2CCN(C(=O)c3ccccc3)CC2)CC(C)O1` (stereo unspecified), the cell count in experiment [1] stood at 391. For the same compound, the values for the inhibition in experiment [1], in experiment [4] and in experiment [9] were -25.6% (inactive), -0.159% (inactive) and 4.48% (inactive), respectively. This compound also registered a nuclei count in experiment [2] of 174%. Moreover, the z-score was 1.48 in experiment [3] (setting [14]), -0.00638 in [3] (setting [15]) and -0.737 in [3] (setting [16]). Moreover, the fluorescence slope in [5] was -0.395 (inactive). Besides, in [6], the NADPH fluorescence slope was -3.8e-05 (inactive). Moreover, in experiment [11], the slope is 0.00679 (inactive). Further, the outcome in experiment [8] was inactive.
For the compound `CCC(NC(=O)Nc1ccc(O)cc1)(C(F)(F)F)C(F)(F)F`, in experiment [1], the cell count was 709. The inhibition was -9.4% (inactive) in experiment [1], 18.3% (inactive) in experiment [2], -3.95% (inactive) in experiment [4] and 2.89% (inactive) in experiment [9]. The compound further registered a nuclei count in experiment [2] of 156%. Moreover, the z-score in experiment [3] (setting [14]) was -0.865; in experiment [3] (setting [15]) it was 0.673; in [3] (setting [16]), 0.754. In addition, the fluorescence slope was -0.448 (inactive) in experiment [5] and 0.00524 (inactive) in [7]. The NADPH fluorescence slope in [6] is -3.4e-05 (inactive). The call in [8] was inactive.
For the compound `O=C(O)c1c[nH]c2ccc(S(=O)(=O)N3CCOCC3)cc12`, the cell count in experiment [1] was 597. Moreover, the inhibition in [1] was -4.4% (inactive); in [2], -208% (inactive); in experiment [4] it was 5.42% (inactive); in experiment [9], 8.59% (inactive). In addition, in experiment [2], the nuclei count was found to be 144%. Also, the z-score in [3] (setting [14]) was -0.324; in [3] (setting [15]), -1.59; in experiment [3] (setting [16]) it was 0.18. Moreover, the fluorescence slope in experiment [5] was -0.496 (inactive); in [7], 0.00433 (inactive). For the same compound, in experiment [6], the NADPH fluorescence slope was -6.6e-05 (inactive). Besides, the call in experiment [8] was inactive.
Regarding `CCN1CCc2c(C#N)c(NCc3ccccc3)nc(NCCO)c2C1`, the cell count in [1] stood at 534. The inhibition in experiment [1] is -12% (inactive); in experiment [2], -113% (inactive); in experiment [4] it was -5.81% (inactive); in [9] it was -0.503% (inactive). Moreover, in experiment [2], the nuclei count was determined as 151%. Moreover, the z-score was 0.614 in experiment [3] (setting [14]), -1.73 in experiment [3] (setting [15]) and -1.03 in [3] (setting [16]). For the same compound, the fluorescence slope in [5] is -0.398 (inactive); in experiment [7], 0.00361 (inactive). In addition, in experiment [6], the NADPH fluorescence slope is -3.2e-05 (inactive). In addition, the compound was called inactive in experiment [8].
`Cc1ccc(-c2nnc(OCCN3CCOCC3)c3ccccc23)cc1`: the cell count in experiment [1] came to 453. The inhibition was 0.4% (inactive) in experiment [1], -85.1% (inactive) in experiment [2], 4.37% (inactive) in experiment [4] and 30.5% (inactive) in experiment [9]. The nuclei count in experiment [2] stood at 167%. In addition, the values for the z-score in [3] (setting [14]), in experiment [3] (setting [15]) and in [3] (setting [16]) were 1.01, -0.803 and -0.0262, respectively. Moreover, the fluorescence slope is -0.463 (inactive) in experiment [5] and 0.00559 (inactive) in experiment [7]. The NADPH fluorescence slope in experiment [6] was -2.6e-05 (inactive). The compound was classed as inactive in experiment [8].
